# Measurements published in PubChem BioAssay (NCATS).
# Records with an inconclusive call do not appear. Activity calls are given as the source filed them. The call rests on the fitted dose curve; in most records, active means well fitted cell-killing curve with a large enough effect; inconclusive means small, poorly fitted or top-dose-only effect; inactive means no such curve, though single readings can be large or run the other way.
# Experiment: Quantitative High-Throughput drug screen in 47 multiple myeloma cell lines against the NCATS MIPE library collection: JIM3_ECACC cell viability assay (AID 1918963; further: nearly all actives have a fitted effect of over 35% in size)
# Conditions: JIM3 myeloma viability, CellTiter-Glo ATP, 48 h; series mostly up to 45.8 µM; viability, percent of control: at the top concentration
# Source text: PI: Beverly A. Mock Ph.D.
# Laboratory of Cancer Biology and Genetics,
# Center for Cancer Research, National Cancer Institute,
# National Institute of Health, Bethesda, Maryland
# Drug resistance and disease progression are common in multiple myeloma (MM) patients, underscoring the need for new therapeutic combinations. […] We hypothesized that effective combinations would reduce MYC expression and enhance p16 activity. […] These preclinical data identify potentially useful drug combinations for evaluation in drug-resistant MM and reveal potential mechanisms of combined drug sensitivity.
# Described herein is the primary MIPE qHTS used to cherrypick compounds. Validated compounds were then further tested for potential synergistic activiy.
# [1] Peat TJ, Gaikwad SM, Dubois W, Gyabaah-Kessie N, Zhang S, Gorjifard S, Phyo Z, Andres M, Hughitt VK, Simpson RM, Miller MA, Girvin AT, Taylor A, Williams D, D'Antonio N, Zhang Y, Rajagopalan A, Flietner E, Wilson K, Zhang X, Shinn P, Klumpp-Thomas C, McKnight C, Itkin Z, Chen L, Kazandijian D, Zhang J, Michalowski AM, Simmons JK, Keats J, Thomas CJ, Mock BA. Drug combinations identified by high-throughput screening promote cell cycle transition and upregulate Smad pathways in myeloma. Cancer Lett. 2023 Aug 1;568:216284. doi: 10.1016/j.canlet.2023.216284. Epub 2023 Jun 24. PMID: 37356470; PMCID: PMC10408729.
# SEQUENCE No. (e.g., 1, 2, 3, etc.); […] (e.g., Cells, Incubation, Reagent, etc.); VALUE and DESCRIPTION.
# 1; Cells; 5 uL; white, solid bottom 1536-well Greiner assay plate.
# 2; Compounds; 23 nL; Kalypsis pin tool (Wako USA) equipped with a 1536-well pin head to transfer to the assay plates.
# 3; Incubation; 48 hours; 37C incubation.
# 4; Reagent;5uL; CellTiter Glo (Promega).
# 5; Detector; 425V; Luminescence; Viewlux PerkinElmer.
# NOTES (numbers refer to Sequence numbers above)
# 1. The cell-based screening methods employed in this study were like those previously published. Briefly, the corresponding myeloma cell lines were screened in 1,536-well plates with 500 cells, 5-uL per well for inhibition of cell viability (assessed by measuring ATP levels with CellTiterGlo).
# 2. NCATS MIPE 4.0 library of approved and investigational drugs were added using the Kalypsis pin tool. Wells treated with DMSO only for 100% viability and media only wells for 0% viability were used as controls.
# 3. The assay plates were covered and incubated for 48 hours in a 37C, 5% CO2 incubator with controlled humidity.
# 4. After 48 hours, CellTilter-GloTM luminescent substrate mix (Promega) reagent was added to the assay plate and plates we incubated for 5 min at room temperature.
# 5. Signal was measured as median relative luminescence units on a ViewLux (PerkinElmer) multiplate reader.
# [1] Heske CM, Davis MI, Baumgart JT, Wilson K, Gormally MV, Chen L, Zhang X, Ceribelli M, Duveau DY, Guha R, Ferrer M, Arnaldez FI, Ji J, Tran HL, Zhang Y, Mendoza A, Helman LJ, Thomas CJ. Matrix Screen Identifies Synergistic Combination of PARP Inhibitors and Nicotinamide Phosphoribosyltransferase (NAMPT) Inhibitors in Ewing Sarcoma. Clin Cancer Res. 2017 Dec 1;23(23):7301-7311. doi: 10.1158/1078-0432.CCR-17-1121. Epub 2017 Sep 12. PMID: 28899971; PMCID: PMC6636827.
# Potency means the concentration at half of the fitted maximal effect.
SMILES,"viability, percent of control",Potency
CN(C)CCN(C)CCc1ccc(Cl)c(Cl)c1,133% (inactive),–
CNCC(O)c1ccc(O)cc1 (configuration not stated),99.1% (inactive),–
COc1ccc(C(=O)c2c(C)n(CCN3CCOCC3)c3ccccc23)cc1,102% (inactive),–
N[C@@H](Cc1ccc(N(CCCl)CCCl)cc1)C(=O)O,–,16.6 µM (active)
CN1CCN(C(=O)O[C@H]2c3nccnc3C(=O)N2c2ccc(Cl)cn2)CC1,116% (inactive),–
C[C@@H]1[C@@H](C(=O)C[C@H]2O[C@@H]3O[C@]4(C)CC[C@@H]5[C@H](C)CC[C@@H]([C@H]2C)[C@@]35OO4)O[C@@H]2O[C@]3(C)CC[C@H]4[C@H](C)CC[C@@H]1[C@@]24OO3,–,0.187 µM (active)
COc1ccc2c(c1OC)CN1CCc3cc4c(cc3C1C2)OCO4 (configuration not stated),–,16.6 µM (active)
COC1(CS(=O)c2ccccc2)CCN(CCc2c[nH]c3ccc(F)cc23)CC1 (configuration not stated),101% (inactive),–
C[C@@H]1[C@@H](CC(C[C@H]2O[C@@H]3O[C@]4(C)CC[C@@H]5[C@H](C)CC[C@@H]([C@H]2C)[C@@]35OO4)C[S+](=O)([O-])c2ccc(COC(=O)N(C)C)cc2)O[C@@H]2O[C@]3(C)CC[C@H]4[C@H](C)CC[C@@H]1[C@@]24OO3 (some centres not stated),–,0.264 µM (active)
CC(C)CC(N(C)C)C1(c2ccc(Cl)cc2)CCC1 (configuration not stated),109% (inactive),–
Fc1ccc(C(OCCN2CCN(CCCc3ccccc3)CC2)c2ccc(F)cc2)cc1,–,13.2 µM (active)
C#CCN(C)[C@H](C)Cc1ccccc1,101% (inactive),–
CN(C)CCc1ccc(O)cc1,99.2% (inactive),–
CC1=C2C[C@@H]3[C@@H](CC=C4C[C@@H](O)CC[C@@]43C)[C@@H]2CC[C@]12O[C@H]1C[C@H](C)CN[C@H]1[C@H]2C,118% (inactive),–
COc1ccc(C(CN(C)C)C2(O)CCCCC2)cc1 (configuration not stated),99.3% (inactive),–
COC[C@@H](NC(C)=O)C(=O)NCc1ccccc1,122% (inactive),–

SMILES,"viability, percent of control",Potency
O=C1CC[C@@]2(O)[C@H]3Cc4ccc(O)c5c4[C@@]2(CCN3CC2CC2)[C@H]1O5,131% (inactive),–
C[C@@H]1O[C@@H](O[C@H]2C[C@@H](O)[C@]3(CO)[C@H]4[C@H](O)C[C@]5(C)[C@@H](C6=CC(=O)OC6)CC[C@]5(O)[C@@H]4CC[C@]3(O)C2)[C@H](O)[C@H](O)[C@H]1O,–,0.0418 µM (active)
Cn1cc(C2=C(c3cn(C4CCN(Cc5ccccn5)CC4)c4ccccc34)C(=O)NC2=O)c2ccccc21,–,8.33 µM (active)
CNC(=O)c1ccc(N2C(=S)N(c3ccc(C#N)c(C(F)(F)F)c3)C(=O)C23CCC3)cc1F,–,23.5 µM (active)
O=P1(NCCCl)OCCCN1CCCl (configuration not stated),–,20.9 µM (active)
O=c1[nH]c2ccccc2n1CCCN1CCC(n2c(=O)[nH]c3cc(Cl)ccc32)CC1,111% (inactive),–
COC[C@H]1OC(=O)c2coc3c2[C@@]1(C)C1=C(C3=O)C2CCC(=O)[C@@]2(C)C[C@H]1OC(C)=O (some centres not stated),–,4.69 µM (active)
CNC(=O)N1N=C(c2ccc(N)cc2)c2cc3c(cc2CC1C)OCO3 (configuration not stated),–,4.69 µM (active)
Cn1c(CCCC(=O)O)nc2cc(N(CCCl)CCCl)ccc21,107% (inactive),–
Cc1sc2c(c1C)C(c1ccc(Cl)cc1)=N[C@@H](CC(=O)OC(C)(C)C)c1nnc(C)n1-2,–,1.66 µM (active)
NCC1(CC(=O)O)CCCCC1,110% (inactive),–
O=C(O)C(=O)c1cn(Cc2ccccc2)c2ccc(-c3ccc(OC(F)(F)F)cc3)cc12,–,18.7 µM (active)
CC(O)(CS(=O)(=O)c1ccc(F)cc1)C(=O)Nc1ccc(C#N)c(C(F)(F)F)c1 (configuration not stated),–,2.96 µM (active)
C=C(C)[C@H]1Cc2c(ccc3c2O[C@@H]2COc4cc(OC)c(OC)cc4[C@@H]2C3=O)O1,–,0.935 µM (active)
Cc1cccc(C)c1NC(=O)CN1CCCC1=O,101% (inactive),–
Cc1cc(SCc2sc(-c3ccc(C(F)(F)F)c(F)c3)nc2C)ccc1OCC(=O)O,–,20.9 µM (active)
